A selection: hits, their analogues and other compounds. The true share with any hit is near 3.7%.
A549 viability – A549 cytotoxicity, counter-screen for Nrf2 inhibitors | A549 ARE-Fluc cells, CellTiter-Fluor viability, 18-24 h | Potency, µM (series often up to 46 µM), inactives show at the highest dose activity change, negative = cytotoxicity, hits mostly inhibitors | 390,000 compounds, 0.16% hits; note: % is set by controls: 0 for no effect and ±100 for the full control effect
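A549 ARE-Fluc cells in 5% FBS OPTI-MEM, 5000 cells/well, rested 2 h then exposed to compounds in concentration-response for 18-24 h at 37 °C. Viability by CellTiter-Fluor fluorescence (Ex 405/Em 525) after 30 min; luciferase luminescence (BugLite, 15 min, RT) read afterwards.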
Nrf2 activator – activates Nrf2 signaling; AREc32 ARE-luciferase reporter (MCF7-derived line), luminescence, 24 h; Potency, µM (titrated, usually from 46.1 µM), for the others: top-dose activation, usual class: activators; 410,000 compounds, 0.31% hits; AID 624171; note: % of control where 0% means no effect; nearly all actives have a fitted effect of over 65% in size
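For detection, Steady-Glo was added and plates sat 30 min at RT; before that, AREc32_Fluc cells grown overnight in OPTI-MEM/5% FBS had been treated with 23 nL compound for 24 hr at 37 deg C.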
Nrf2 block – blocks Nrf2 signaling | A549 ARE-Fluc reporter, luciferase luminescence, 18-24 h | Potency, µM (top dose mostly 46 µM), inactives show at the highest dose activity change, negative = inhibition, usual class: inhibitors | 360,000 compounds, 2.1% hits; note: % is set by controls: 0 for no effect and ±100 for the full control effect; nearly all actives have a fitted effect of over 60% in size
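Cells were seeded and rested 2 h, then exposed to compounds for 18-24 h. CellTiter-Fluor was read first as a viability measure. BugLite was added 15 min before the final luminescent read of ARE-luciferase activity in A549 cells.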
ELG1 repair inh – blocks ELG1-dependent DNA repair in HEK293T cells. HEK293T ELG1-luciferase reporter, luminescence, 16 h; DNA damage induced by 5-fluorouridine. AID 504467. 330,000 compounds, 2.3% hits. Potency, µM (highest dose often 46.1 µM), without a hit: at the highest dose activity change, negative = inhibition, usual class: inhibitors; note: % is set by controls: 0 for no effect and ±100 for the full control effect; nearly all actives have a fitted effect of over 55% in size
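In this reporter screen, reduction of luminescence relative to DMSO vehicle indicated activity. Compounds and 5-fluorouridine were added together to 2,000 cells per well, incubated for 16 hr at 37 °C, then developed with ONE-Glo.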
* = called active by the depositor; ? = inconclusive; nt = not tested or not shown; [ ] = remark or other dose. Calls come from the whole dose curve; as a rule, active = well fitted curve in the direction sought with a large enough effect; inconclusive = small, poorly fitted or top-dose-only effect, or another doubt; inactive = no such curve, though single readings can be large; an effect the other way counts as inactive or inconclusive. Potency is the fitted concentration of half-maximal effect.

SMILES | A549 viability | Nrf2 activator | Nrf2 block | ELG1 repair inh
COc1ccccc1Nc1nc(NCCO)nc(N)c1[N+](=O)[O-] | -14% | 1% | ? | -24%
CCCCOc1ccc(/C=C2/Sc3ccccc3C2=O)cc1 | 19% | 8% | ? | ?
CCOc1ccccc1NC(=O)c1ccc(OCC(=O)N2CCOCC2)c(OC)c1 | 11% | -1% | -15% | 7%
COc1ccc(C2Nc3ccccc3C(=O)N2Cc2ccccc2)cc1COc1ccc(Cl)cc1 (stereo not drawn) | -1% | nt | -15% | nt
CCOC(=O)C1=C(C)Nc2sc(C(=O)c3ccc(F)cc3)c(N)c2C1c1ccc(C(=O)OC)cc1 (stereo not drawn) | ? | 3% | ? | 5.2µM*
Cc1oc(-c2cccc(Cl)c2)nc1CSCC(=O)NCc1ccccc1Cl | ? | -1% | 23µM* | nt
COc1ccc(CCNC(=O)CCn2c(=O)c3cccn3c3cccnc32)c(OC)c1OC | 4% | 5% | -12% | nt
COC(=O)c1cc(-c2cc(OC)ccc2OC)nc2c1c(=O)n(C)c(=O)n2Cc1ccccc1 | 3% | 0% | ? | 9.2µM*
Cc1cc(Nc2cccc(Cl)c2)c2ccccc2n1 | ? | 0% | 21µM* | ?
O=C(N/N=C/c1cccnc1)c1cccc(NC(=O)c2ccc(Cl)cc2)c1 | 0% | -1% | 18µM* | 16%
Cc1ccc(CCNC(=O)c2sc3nc4n(c(=O)c3c2C)CCC4)cc1 | 9% | 1% | 24% | -8%
CC(C)CNC(=O)c1cc([N+](=O)[O-])ccc1N1CCOCC1 | -9% | 0% | -1% | 0%
Oc1ccc(C[C@H]2CN([C@@H](Cc3ccc(O)cc3)CN3CCC[C@@H]3CN3C(=S)NC[C@@H]3Cc3ccccc3)C(=S)N2CC2CCCCCC2)cc1 | nt | -3% | nt | nt
Cc1cccc(OCC(=O)N/N=C\c2cn(C)c3ccccc23)c1 | -2% | 3% | 1% | 5.8µM*
CCOC(=O)[C@H]1[C@H]2COc3ccc(OC)cc3[C@@H]2N2C(=O)c3cc(F)c(F)cc3NC(=O)[C@@]12C | 0% | -1% | -10% | 18%
Brc1ccccc1-c1nnc2sc(Cc3ccccc3)nn12 | ? | 0% | 6% | 4%
CC(C)C(=O)NCC(c1ccc2c(c1)OCO2)N1CCN(c2ccccc2)CC1 (stereo not drawn) | -7% | 0% | nt | nt
COc1cc(CCN2C(=O)c3cccc4cccc(c34)C2=O)c(S(=O)(=O)N2CCC(C)CC2)cc1OC | 8% | 18% | -16% | 21µM*
Cc1cc(C)nc(/N=C(\N)Nc2cccc(OCc3ccccc3)c2)n1 | 12% | -2% | 20% | 21µM*
CCOC(=O)c1c(C)[nH]c(C)c1C(=O)CSc1nc2ccccc2c(=O)n1-c1ccc(F)cc1 | ? | 6% | 23µM* | ?
CCOc1cccc(-c2c(C(=O)N/N=C(\C)c3cccs3)nnn2-c2nonc2N)c1 | -5% | 14% | ? | 16µM*
Cn1c(=O)[nH]c(=O)c2c1nc(N1CCNCC1)n2Cc1ccccc1 | -2% | 0% | -2% | 1%
COc1ccc(CNc2ccc3c(c2)ncn3-c2ccccc2OC)cc1 | -30% | 4% | 18µM* | ?
Cc1ccccc1NC(=O)c1ccc([N+](=O)[O-])o1 | -2% | ? | -1% | ?
C(=C\c1ccccc1)/CN1CCN(C(c2cc3ccccc3o2)c2nnnn2Cc2ccccc2)CC1 (stereo not drawn) | nt | 0% | nt | nt
SMILES | A549 viability | Nrf2 activator | Nrf2 block | ELG1 repair inh
CCn1cc(C(=O)N2CCN(c3cccc(Cl)c3)CC2)c(=O)c2cc(S(=O)(=O)N3CCC(C)CC3)ccc21 | -4% | 0% | 21µM* | nt
CCC(=O)N1c2ccccc2CC1C(=O)NCCCN1CCN(c2cc(C)ccc2C)CC1 (stereo not drawn) | -29% | 1% | nt | nt
COc1ccc(CCNc2cc(C)nc3c(-c4ccccc4)c(C)nn23)cc1OC | -2% | 3% | -21% | 21µM*
CC(=O)Nc1ccc(NC(=O)COc2cccc3c2OC(C)(C)C3)cc1 | 4% | -1% | 4% | -7%
CC(C)c1csc(CN2CCCC(CCC(=O)NCc3ccccc3F)C2)n1 (stereo not drawn) | 13% | 0% | -9% | ?
CC(NC(=O)CSc1nnnn1C1CC1)c1ccccc1Br (stereo not drawn) | 12% | 6% | 9% | 14%
O=C(c1noc2c1CCCCC2)N1CCN(c2ccc(Cl)cc2)CC1 | -1% | -1% | 8.2µM* | nt
COc1ccc(CNC(=O)[C@@H](NC(=O)C2CCN(C(=O)[C@@H](N)Cc3ccccc3)CC2)C(C)C)cc1 | -25% | 0% | 2% | 17%
O=C(/C(C=Nc1cccc(C(F)(F)F)c1)=C(/O)c1ccco1)C(F)(F)F | 7% | 7.9µM* | 27% | ?
O=C(COc1ccc2c(c1)oc(=O)c1ccccc12)NCCCN1CCOCC1 | 4% | 9% | -15% | ?
COc1ccc(Cc2noc(-c3ccc(OC)c(OC)c3)n2)cc1OC | 0% | 2% | ? | 21µM*
CC(C)Cn1c(N)c(C(=O)COC(=O)/C=C/c2cccs2)c(=O)n(C)c1=O | 1% | 4% | ? | 9.2µM*
O=C(NCCS(=O)(=O)N1CCN(c2ccccc2F)CC1)c1ccc(Cl)cc1 | 2% | 0% | 6% | -10%
C=CCN(c1ccccc1OC)S(=O)(=O)c1cccc(C(=O)Nc2nnc(C3CC3)s2)c1 | -5% | 0% | -11% | -28%
O=C(COc1cccc2c1CCN(Cc1ccc(Cl)cc1)C2=O)N1CCOCC1 | -5% | 0% | ? | 12µM*
CCC1OC(C)Cc2[nH][nH]c(=O)c21 (stereo not drawn) | nt | -1% | nt | nt
O=C(Nc1ccc(N2CCOCC2)c(S(=O)(=O)Nc2ccccc2Cl)c1)c1ccc(F)cc1 | -17% | 3% | ? | 18µM*
CCOc1ccc(-c2nnc(N3CCCCC3)c3ccccc23)cc1 | -28% | -1% | 26µM* | ?
Cn1c(CCNS(=O)(=O)c2ccccc2)nnc1SCc1cccnc1 | 21% | -1% | 2% | -5%
COc1ccc(CC(=O)Nc2ccc3c(c2)OC2(CCCC2)O3)c(OC)c1 | nt | 0% | nt | nt
CC(C)C(OC(=O)CNC(=O)c1ccccc1)C(=O)Nc1cc(C(F)(F)F)ccc1Cl (stereo not drawn) | 6% | nt | -1% | nt
C=CC[n+]1c(-c2ccc(OCC)cc2)csc1NNC(=O)Nc1ccccc1 | -6% | 13% | 15µM* | ?
CCS(=O)(=O)c1cccc(C(=O)N2CCN(c3nc4c(C)ccc(Cl)c4s3)CC2)c1 | -18% | -1% | 12µM* | nt
COC(=O)c1ccc(Cl)cc1NC(=O)Nc1nnc(N(C)Cc2ccccc2)s1 | 8% | -1% | ? | nt
O=C(NC(=S)Nc1ccccc1Cl)c1ccco1 | 1% | 13µM* | ? | ?
CSc1cccc(NS(=O)(=O)c2ccc(F)cc2)c1 | -6% | 0% | ? | -10%
CN1C(=O)C(C)(C)c2cc(S(=O)(=O)NCc3ccc(C(=O)Nc4ccc(Cl)cc4)cc3)ccc21 | -15% | 5% | 18µM* | nt
CCCCn1c(CN(C)Cc2ccccc2)nc2c1c(=O)n(C)c(=O)n2C | -2% | 0% | ? | ?
